PubChem BioAssay AID1851 (National Center for Advancing Translational Sciences (NCATS), 2009)
Values joined by “and” are separate entries in the source; they are usually repeats but may differ in a detail not shown here. Equal values may be shown once. Hit rate of the full screen: of about 16,000 compounds, about 5,700 (36%) were called active. Inconclusive results (about 24%) are left out. The list shows a part of the results. Unmarked numbers belong to inactive results. Calls follow the shape of the dose curve; as a rule, active = well fitted curve in the direction sought with a large enough effect; inconclusive = small, poorly fitted or top-dose-only effect, or effect the other way; inactive = no such curve, though single readings can be large or run the other way.

Molecular target: Cytochrome P450 1A2 (Homo sapiens) (UniProt P05177)
Sequence (P05177 whole entry, looked up): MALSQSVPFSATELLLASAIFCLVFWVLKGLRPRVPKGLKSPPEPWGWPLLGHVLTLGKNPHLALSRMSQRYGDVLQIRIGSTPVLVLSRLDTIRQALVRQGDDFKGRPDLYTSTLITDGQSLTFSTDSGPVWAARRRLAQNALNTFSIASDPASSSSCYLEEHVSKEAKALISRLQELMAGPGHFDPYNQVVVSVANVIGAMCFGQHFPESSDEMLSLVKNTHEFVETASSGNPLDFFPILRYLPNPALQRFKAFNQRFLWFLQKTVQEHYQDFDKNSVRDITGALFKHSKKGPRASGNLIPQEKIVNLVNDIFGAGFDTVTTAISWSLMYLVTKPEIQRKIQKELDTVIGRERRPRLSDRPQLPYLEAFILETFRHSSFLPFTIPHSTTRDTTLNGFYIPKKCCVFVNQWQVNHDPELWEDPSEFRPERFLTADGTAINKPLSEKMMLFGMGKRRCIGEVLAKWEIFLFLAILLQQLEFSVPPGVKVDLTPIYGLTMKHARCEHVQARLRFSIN
Assay: Cytochrome panel assay with activity outcomes
Conditions: recombinant CYP, pro-luciferin dealkylation, luminescence, p450-cyp1a2; series mostly up to 57.1 µM; activity, negative = inhibition: at the top concentration
% is scaled to controls: 0 for no effect and ±100 for the full control effect.

| Structure (SMILES) | activity, negative = inhibition | AC50 |
| --- | --- | --- |
| COc1ccc(CCNC(=O)c2nnn(CC(=O)Nc3ccccc3C)c2N)cc1OC | -18.3% | – |
| CCOc1ccc(N=C2NC(=O)C(CC(=O)O)S2)cc1 (centres undefined) | -10.5% | – |
| COc1cccc(-c2cc(C(F)(F)F)nc(N3CCOCC3)n2)c1 | – | 0.794 µM (active) |
| N#CC(C#N)=NNc1ccc2cn[nH]c2c1 | – | 1.26 µM (active) |
| CCOC(=O)c1c(C)nc2c(c1-c1ccccc1)C(=O)CCC2 | – | 0.282 µM (active) |
| CCOc1cc(/C=N/n2cnnc2)c(Br)cc1O | – | 10 µM (active) |
| CCn1c2ccc(Cl)cc2c2nc3ccccc3nc21 | – | 0.501 µM (active) |
| COc1ccccc1-c1nc(N(C)Cc2ccco2)c2ccccc2n1 | – | 0.501 µM (active) |
| CCOC(=O)N/N=C1/C[C@@H](O)[C@@H](O)[C@@H]2[C@@H]3C(=O)N(Cc4ccccc4)C(=O)[C@H]3CC[C@@H]12 | -3.55% [at 11.4 µM] | – |
| Cc1cccc(NC(=S)NNC(=O)c2csc3c2CCCC3)c1 | – | 8.91 µM (active) |
| COC(=O)[C@@H]1C[C@H]1[C@@H](NC(=O)c1cnccn1)c1ccccc1 | – | 12.6 µM (active) |
| COc1ccc2c(c1)Cc1sc(NC(=O)c3ccco3)nc1-2 | – | 3.16 µM (active) |
| CC(=O)c1sc(N)c(C(=O)OC(C)C)c1C | – | 3.55 µM (active) |
| N#C/C(=C\c1ccc(O)c(O)c1)C(=O)NCCCc1ccccc1 | – | 12.6 µM (active) |
| COc1ccc(-c2ccc(=O)n(CC(=O)Nc3nnc(C(C)C)s3)n2)cc1OC | -2.06% | – |
| C=C(C)CNCCN | 2.24% [at 2.29 µM] | – |
| COC(=O)CN1C(=O)S/C(=C/c2ccc(N3CCCCC3)o2)C1=O | – | 0.891 µM (active) |
| Nc1cc(Cl)ccc1Oc1ccccc1 | – | 7.94 µM (active) |
| CN1CCN(c2ncc3ncc(=O)n(C[C@H]4CCCO4)c3n2)CC1 | – | 10 µM (active) |
| N[C@@H](Cc1c[nH]c2ccc([N+](=O)[O-])cc12)C(=O)O | -10.4% [at 11.4 µM] | – |
| CCOC(=O)/C(C#N)=C\N(C)C | -18.7% | – |
| COc1ccc(CNc2nc3nc4c(c(=O)n3[nH]2)CCC4)cc1 | -14.6% | – |
| COc1ccccc1NC(=O)N1CCC(c2nnc(SCC(N)=O)n2C)CC1 | 2.54% | – |
| COc1ccc(OC)c(NC(=O)[C@H]2CC=CC[C@H]2C(=O)O)c1 | -20.7% | – |
| Cc1cccc(N(C)C(=S)Oc2ccc3ccccc3c2)c1 | – | 2.51 µM (active) |

| Structure (SMILES) | activity, negative = inhibition | AC50 |
| --- | --- | --- |
| CNc1cc(NS(=O)(=O)c2ccc(N)cc2)nc(NC)n1 | -10.1% | – |
| CSC(=N)N | -5.29% | – |
| CCCCCCCCn1cc(C(C)=O)c(=O)[nH]c1=O | – | 15.8 µM (active) |
| Nc1ccccc1Oc1ncc(C(F)(F)F)cc1Cl | – | 2.82 µM (active) |
| CC(C)NC(=O)N1CCCC2(CCN(S(=O)(=O)c3ccccc3)CC2)C1 | -2.13% | – |
| O=C(CCn1nc(-c2ccc(Cl)cc2)c2ccccc2c1=O)NCCN1CCOCC1 | -17.2% | – |
| CC(=O)CC(=O)[C@@]1(O)CC[C@@H]2[C@@H]3C=C(C)C4=CC(=O)CC[C@@H]4[C@H]3CC[C@]21C | -6.66% [at 25.6 µM] | – |
| NS(=O)(=O)c1ccc(N=Nc2ccc(O)c(C(=O)O)c2)cc1 | -20.9% [at 11.4 µM] | – |
| O=C(O)CCCCn1ccc(=O)[nH]c1=O | -6.18% [at 11.4 µM] | – |
| O=C1OC2CC3CC1CC(O)(C3)C2 (centres undefined) | -7.13% | – |
| Cc1ccccc1C(=O)NNC(=O)c1ccc(F)cc1 | 2.52% | – |
| COc1cc(C(=O)Nc2cc(C(F)(F)F)ccc2Cl)cc(OC)c1OC | – | 5.01 µM (active) |
| COc1ccc(Cc2nnc(NC(=O)c3cccc([N+](=O)[O-])c3C)s2)cc1 | 8.33% | – |
| CCCC/C=C/C(NC(=O)c1ccco1)c1ccccc1 (centres undefined) | – | 5.01 µM (active) |
| CCn1c(SCC(=O)NC2CCCCC2)nc2c(c1=O)SC(C)C2 (centres undefined) | – | 14.1 µM (active) |
| O=C(O)c1nc2nc(Cl)c(Cl)nc2[nH]1 | -18.2% [at 11.4 µM] | – |
| O=C(Cn1cnc2ccccc2c1=O)Nc1nnc(SCc2ccccc2)s1 | -19.6% | – |
| COc1ncc2nc(-c3cc(F)cc(F)c3)c(=O)n(CCC#N)c2n1 | – | 6.31 µM (active) |
| Cc1cc(N2CCOCC2)nc(SCc2ccc(Cl)cc2Cl)n1 | – | 2.51 µM (active) |
| COc1ccccc1CN1CCC2(CC1)CCN(C(C)=O)CC2 | 13.1% | – |
| CCn1c(SCC(=O)NC2CCCCC2)nnc1-c1cc2cccc(OC)c2o1 | – | 8.91 µM (active) |
| C/C(=N\N1CCN(C2c3ccccc3-c3ccccc32)CC1)c1cccnc1 | – | 12.6 µM (active) |
| N#CCCn1nnc2ccccc21 | -20.3% | – |
| COc1ccc(OC)c2c(=S)c3ccccc3[nH]c12 | – | 0.0631 µM (active) |
| CCOC(=O)c1c(NC(C)=O)sc2c(OC)cccc12 | – | 0.316 µM (active) |

| Structure (SMILES) | activity, negative = inhibition | AC50 |
| --- | --- | --- |
| O=C(c1ccccc1)N(Cc1ccco1)C1CCS(=O)(=O)C1 (centres undefined) | -7.86% | – |
| O=[N+]([O-])c1ccc(CSc2ncnc3c2ncn3[C@@H]2O[C@@H](CO)[C@@H](O)[C@H]2O)cc1 | -12.3% | – |
| Fc1cccc(C2NC(=S)NC3=C2N2CCC3CC2)c1 (centres undefined) | -4.29% | – |
| O=C(Nc1cccc(OC(=O)c2cccnc2)c1)c1cccnc1 | – | 7.08 µM (active) |
| Cc1cc(C)n(-c2ccc(F)cc2)c(=O)c1C(=O)O | 3.85% | – |
| O=C(c1cc(C(F)(F)F)cc(C(F)(F)F)c1)N1CCC2(CC1)CN(c1ccncc1)C2 | 3.89% | – |
| CCOC(=O)C(C)n1cnc2c(oc3ccccc32)c1=O (centres undefined) | – | 5.62 µM (active) |
| COc1ccc(NC(=O)COC(=O)c2c3c(nc4ccccc24)CCCC3)cc1 | – | 7.08 µM (active) |
| COc1ccccc1CN1CCCC2(CCN(C(=O)c3c(C)noc3C)CC2)C1 | -1.37% | – |
| Cc1ccc(OCCCOc2cccc3cccnc23)cc1C | – | 2.82 µM (active) |
| CN(C)c1ccc(-c2cncnc2NCc2ccccc2)cc1 | – | 1 µM (active) |
| COC(=O)N1CCC2(CCCN(C(=O)Nc3ccccc3)C2)CC1 | 3.75% | – |
| CCOC(=O)C1=C(CSc2nc(-c3ccccc3)ccc2C#N)OC(N)=C(C#N)C1c1ccc(OC)cc1 (centres undefined) | – | 2 µM (active) |
| CN(C)CCCN1c2ccccc2Sc2ccc(C(F)(F)F)cc21 | – | 1.58 µM (active) and 794 nM (active) |
| CCCC[C@@H]1C[C@H]1C(NC(=O)c1ccccc1)c1ccc(Cl)cc1 (some centres undefined) | – | 1 µM (active) |
| O=C(NC1(C(F)(F)F)C(=O)Nc2c1c(=O)[nH]c(=O)n2-c1ccc(F)cc1)c1cccnc1 (centres undefined) | 26.4% | – |
| C1CNCCOCCNCCN1 | -0.3% | – |
| Cc1ccccc1C(=O)Nc1ccc(C(=O)NNC(=O)CCCOc2ccc(Cl)cc2Cl)cc1 | -24.9% | – |
| Cc1cc(Oc2ccccc2)nc(-c2ccccc2)n1 | – | 1.58 µM (active) |
| CNC(=O)NC(=O)CSc1nnc(-c2ccco2)n1Cc1ccccc1 | -3.58% | – |
| Cc1ccc(C(c2nnnn2C2CCCC2)N2CCN3CCCC3C2)cc1 (centres undefined) | 1.2% | – |
| COc1ccc(-c2cc(C(=O)Nc3cc(OC)c(OC)c(OC)c3)no2)cc1OC | -24.1% | – |
| COc1ccccc1CN1CC2(CCN(C(=O)c3ccncc3)CC2)C1 | -10.9% | – |
| Cc1ccc(/C(N)=N/OC(=O)Cc2cccs2)cc1 | – | 15.8 µM (active) |
| COc1cccc(C2NC(c3cccc(OC)c3O)C(C)C(=O)C2C)c1O (centres undefined) | -27.3% | – |

| Structure (SMILES) | activity, negative = inhibition | AC50 |
| --- | --- | --- |
| CN1CCN(c2ncc3nc(-c4cccs4)c(=O)n(-c4ccccc4)c3n2)CC1 | – | 3.16 µM (active) |
| Cc1nc2ccccc2n1CC(=O)N/N=C\C=C\c1ccccc1 | – | 5.01 µM (active) |
| CCc1cc2c(nc1CC)CCN(CC/C(C)=N/O[C@@H](C)c1cn([C@H](CO)Cc3ccccc3)nn1)C2 | -13.3% [at 11.4 µM] and 1.01% [at 11.4 µM] | – |
| Cn1c(=O)c2[nH]c(CSCc3ccccc3)nc2n(C)c1=O | -15.4% [at 2.29 µM] | – |
| Cc1ccc(NC(=O)CSCC(=O)Nc2ccc(N3CCOCC3)c(Cl)c2)cc1 | -17.7% | – |
| O=C(O)c1nnsc1COCc1ccccc1 | -12.2% [at 11.4 µM] | – |
| CCC(=O)O[C@@]1(C(=O)CCl)[C@@H](C)C[C@@H]2[C@H]3CCC4=CC(=O)C=C[C@@]4(C)[C@]3(F)[C@@H](O)C[C@@]21C | -9.28% [at 25.6 µM] | – |
| CN(C)/C=N/c1ncc(C(=O)c2ccc3ccccc3c2)s1 | – | 2.51 µM (active) |
| NCCCCCc1nnc(SCc2ccc(Cl)cc2Cl)o1 | – | 11.2 µM (active) |
| O=C(Oc1ccccc1)N1CCC2(CC1)CN(c1ccncc1)C2 | 0.506% | – |
| CN(C(=O)c1ccncc1)c1ccccc1 | -13.8% [at 11.4 µM] | – |
| CCCCCn1c(SCc2ccncc2)nc2cc(C(=O)NCc3ccco3)ccc2c1=O | – | 4.47 µM (active) |
| O=c1c2ccc(Cl)cc2nc(-c2cccc(C(F)(F)F)c2)n1O | – | 1.26 µM (active) |
| CC(C)Cc1nnc(NC(=O)c2ccc([N+](=O)[O-])cc2)s1 | -16.6% | – |
| Cc1ccc(S(=O)(=O)N2CCOCC2)cc1NC(=O)COC(=O)CCC(=O)c1cccs1 | -17.9% | – |
| CCN(CC)CCCCCCCCOC(=O)c1cc(OC)c(OC)c(OC)c1 | -7.41% | – |
| O=C(NCc1ccco1)c1ccc2c(=O)n(-c3ccccc3)c(=S)[nH]c2c1 | -1.5% | – |
| CNc1ncnc2c1ncn2[C@H]1C[C@@H](OP(=O)(O)O)[C@H](COP(=O)(O)O)O1 | -14.7% | – |
| O=C(O)c1c[nH]c2cc(OCc3ccccc3)ccc2c1=O | -19.1% [at 11.4 µM] | – |
| CNC(C)c1cc(OC)ccc1OC (centres undefined) | -6.45% | – |
| O=C(c1ccccc1)c1nn(-c2ccccc2)c(=O)cc1C(F)(F)F | – | 0.501 µM (active) |
| C/C(=N\Nc1nnc(C)c(=O)[nH]1)C(=O)O | -3.43% | – |
| CCC(C)(C)n1nnnc1C(c1ccc(C)cc1)N1CCC(C)CC1 (centres undefined) | -9.54% | – |
| CCOc1ccc(OCC)c(-c2c(=O)n(OCc3ccc(C(C)(C)C)cc3)c3ccccc3[n+]2[O-])c1 | -19% | – |
